Data from PubChem BioAssay (NCATS).
Values joined by “and” are separate entries in the source; they are usually repeats but may differ in a detail not shown here. Equal values may be shown once. Inconclusive results are not listed. More than one record can exist for a structure, and the calls need not agree. Active and inactive are the calls of the source. Unless noted, calls come from the whole dose curve; as a rule, active = well fitted curve in the direction sought with a large enough effect; inconclusive = small, poorly fitted or top-dose-only effect, or another doubt; inactive = no such curve, though single readings can be large; an effect the other way counts as inactive or inconclusive.

Tests used:
[1] = target: Rap guanine nucleotide exchange factor 4 (Homo sapiens) (UniProt Q8WZA2); assay: Confirmatory qHTS for antagonist of cAMP-regulated guanine nucleotide exchange factor 4 (EPAC2) (AID 1645885); note: nearly all actives have a fitted effect of over 25% in size; note: potency is the fitted concentration of half-maximal effect; for activity change, negative = inhibition: % is set by controls: 0 for no effect and ±100 for the full control effect
Rap guanine nucleotide exchange factor 4 (Homo sapiens), sequence (Q8WZA2 whole entry, looked up): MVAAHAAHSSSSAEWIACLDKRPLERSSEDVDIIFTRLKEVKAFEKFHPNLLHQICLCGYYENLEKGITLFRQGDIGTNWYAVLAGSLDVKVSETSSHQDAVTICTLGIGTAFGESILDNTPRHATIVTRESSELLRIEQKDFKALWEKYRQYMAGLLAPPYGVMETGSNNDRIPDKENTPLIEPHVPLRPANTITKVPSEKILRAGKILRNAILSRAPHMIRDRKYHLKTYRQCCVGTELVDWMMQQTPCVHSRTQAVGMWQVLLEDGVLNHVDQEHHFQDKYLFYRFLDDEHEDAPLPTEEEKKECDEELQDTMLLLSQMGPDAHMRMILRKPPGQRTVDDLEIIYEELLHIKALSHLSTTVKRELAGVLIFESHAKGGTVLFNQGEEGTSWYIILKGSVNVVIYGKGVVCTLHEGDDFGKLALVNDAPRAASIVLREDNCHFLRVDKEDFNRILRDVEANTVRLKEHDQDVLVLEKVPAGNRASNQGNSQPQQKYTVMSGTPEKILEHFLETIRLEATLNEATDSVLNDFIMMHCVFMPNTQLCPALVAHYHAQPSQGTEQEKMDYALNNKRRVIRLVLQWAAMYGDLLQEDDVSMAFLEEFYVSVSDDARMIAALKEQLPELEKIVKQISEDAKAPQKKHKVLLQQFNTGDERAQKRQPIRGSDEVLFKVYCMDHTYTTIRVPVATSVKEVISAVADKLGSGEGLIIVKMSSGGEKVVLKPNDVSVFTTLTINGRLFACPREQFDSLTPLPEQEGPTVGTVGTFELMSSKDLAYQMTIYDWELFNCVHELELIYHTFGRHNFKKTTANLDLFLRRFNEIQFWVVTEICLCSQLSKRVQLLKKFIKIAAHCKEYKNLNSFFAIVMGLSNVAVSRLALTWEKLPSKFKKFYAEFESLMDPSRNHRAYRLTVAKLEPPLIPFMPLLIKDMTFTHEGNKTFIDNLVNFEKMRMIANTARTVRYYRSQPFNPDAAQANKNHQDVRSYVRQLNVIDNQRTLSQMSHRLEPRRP

[2] = target: Metallo-beta-lactamase type 2 (Klebsiella pneumoniae) (UniProt C7C422); assay: qHTS to identify inhibitors of the New Delhi Metallo-beta-lactamase (NDM): assay validation screen against the NCATS LOPAC Collection (AID 1794843);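 note: nitrocefin turnover by NDM-1 measured as 485 nm absorbance at plateau; % is set by controls: 0 for no effect and ±100 for the full control effect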
Metallo-beta-lactamase type 2 (Klebsiella pneumoniae), sequence (C7C422 whole entry, looked up): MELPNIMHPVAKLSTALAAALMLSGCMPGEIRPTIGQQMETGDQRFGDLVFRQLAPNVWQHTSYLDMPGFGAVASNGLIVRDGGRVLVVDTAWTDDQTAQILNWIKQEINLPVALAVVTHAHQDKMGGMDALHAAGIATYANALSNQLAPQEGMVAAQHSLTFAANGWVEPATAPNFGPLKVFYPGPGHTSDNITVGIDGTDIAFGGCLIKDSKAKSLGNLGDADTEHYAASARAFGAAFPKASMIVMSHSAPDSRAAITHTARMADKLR
In short: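 Enzyme 2 nM final, 50 mM HEPES pH 7.0, 1 uM ZnSO4, 0.01% Tween20; cpds in DMSO, preincub w/ enzyme; + nitrocefin (50 uM stock); A485 at plateau; no-enzyme column as blank.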

[3] = target: Glutathione peroxidase 1 (Homo sapiens) (UniProt P07203); assay: Primary qHTS Assay for Inhibitors of Recombinant Selenoprotein Glutathione Peroxidase 1 (GPX1) (AID 1845191); note: nearly all actives have a fitted effect of over 65% in size
Glutathione peroxidase 1 (Homo sapiens), sequence (P07203 whole entry, looked up): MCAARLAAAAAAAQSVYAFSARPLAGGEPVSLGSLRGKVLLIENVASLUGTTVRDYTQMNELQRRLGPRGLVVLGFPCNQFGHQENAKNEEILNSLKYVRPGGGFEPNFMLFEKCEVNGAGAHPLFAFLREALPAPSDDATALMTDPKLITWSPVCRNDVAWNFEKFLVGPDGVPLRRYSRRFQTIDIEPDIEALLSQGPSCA
In short: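 GR-coupled readout: NADPH consumption tracked by fluorescence, ex 340/em 450 nm, at t=0 and after 15 min at RT. Final mix 10 nM GPX1, 1 mM GSH, 0.5 mM CHP, 0.5 mM NADPH, 100 nM GR, 0.01% BSA, following 30 min enzyme–compound preincubation.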

[4] = target: Phospholipid hydroperoxide glutathione peroxidase GPX4 (Homo sapiens) (UniProt P36969); assay: Primary qHTS Assay for Inhibitors of Recombinant Selenoprotein Glutathione Peroxidase 4 (GPX4) (AID 1845192); note: nearly all actives have a fitted effect of over 65% in size; note: potency is the fitted concentration of half-maximal effect; for activity change, negative = inhibition: % is set by controls: 0 for no effect and ±100 for the full control effect
Phospholipid hydroperoxide glutathione peroxidase GPX4 (Homo sapiens), sequence (P36969 whole entry, looked up): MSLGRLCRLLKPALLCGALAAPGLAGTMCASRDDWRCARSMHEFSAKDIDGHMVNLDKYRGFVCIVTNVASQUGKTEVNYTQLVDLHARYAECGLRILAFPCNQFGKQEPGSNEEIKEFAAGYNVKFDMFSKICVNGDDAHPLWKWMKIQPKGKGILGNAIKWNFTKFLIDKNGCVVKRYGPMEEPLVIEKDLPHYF
In short: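 Steps: GPX4 plus compound, 30 min RT; add GR/GSH/NADPH master mix; start with cumene hydroperoxide; read 340/450 nm fluorescence at 0 and 15 min. Finals were 200 nM GPX4, 1 mM GSH, 0.5 mM CHP, 0.5 mM NADPH, 100 nM GR.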

[5] = target: Luciferin 4-monooxygenase (Photinus pyralis) (UniProt P08659); assay: Primary firefly luciferase (FLuc) qHTS assay for identification of artifact compounds. (AID 1845220);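 note: plate controls were DMSO vehicle for no effect and no enzyme for full effect; nearly all actives have a fitted effect of over 60% in size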
In short: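 D-luciferin and ATP (10 uM each, final) in Tris acetate buffer pH 7.6 were incubated with compounds for 15 min at room temperature. The reaction was started with 10 nM Photinus pyralis luciferase and luminescence read after 5 min. Percent inhibition was fitted to a 4-parameter Hill equation.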

[6] = test system: Nanoluciferase (engineered Oplophorus gracilirostris luciferase); assay: Primary Nanoluciferase (NLuc) qHTS assay for identification of artifact compounds. (AID 1845222);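 note: 0% = DMSO and -100% = no enzyme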
In short: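 Diluted conditioned medium from NLuc-expressing S16 cells treated with compounds for 15 min at room temperature, then Nano-Glo substrate added; luminescence read after 5 min. Percent inhibition versus no-enzyme and DMSO controls fitted to 4-parameter Hill equation.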

[7] = target: Catechol O-methyltransferase (Homo sapiens) (UniProt P21964); assay: Confirmatory Screen for Target Class Profiling of Small Molecule Inhibitors of Methyltransferases (AID 1745852; calls by dose curve; note: potency is the fitted concentration of half-maximal effect); settings: MTase-Glo luminescence, SAH detection, recombinant enzyme; measured here: COMT max response; stronger effect = lower value
Catechol O-methyltransferase (Homo sapiens), sequence (P21964 whole entry, looked up): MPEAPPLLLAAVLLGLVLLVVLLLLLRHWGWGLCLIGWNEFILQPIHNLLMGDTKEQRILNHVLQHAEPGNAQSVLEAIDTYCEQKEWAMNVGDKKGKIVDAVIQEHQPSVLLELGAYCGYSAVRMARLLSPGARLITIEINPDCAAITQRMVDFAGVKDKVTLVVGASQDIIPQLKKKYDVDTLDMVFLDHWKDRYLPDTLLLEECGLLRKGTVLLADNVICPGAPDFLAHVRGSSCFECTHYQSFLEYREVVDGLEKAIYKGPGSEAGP

[8] = target: Guanidinoacetate N-methyltransferase (Homo sapiens) (UniProt Q14353); assay: as above; settings: MTase-Glo luminescence, SAH detection, recombinant enzyme; activity change, negative = inhibition: at 57.3 µM (top of the series)
[9] = target: Nicotinamide N-methyltransferase (Homo sapiens) (UniProt P40261); assay: as above; settings: MTase-Glo luminescence, SAH detection, recombinant enzyme; measured here: NNMT max response; stronger effect = lower value
Nicotinamide N-methyltransferase (Homo sapiens), sequence (P40261 whole entry, looked up): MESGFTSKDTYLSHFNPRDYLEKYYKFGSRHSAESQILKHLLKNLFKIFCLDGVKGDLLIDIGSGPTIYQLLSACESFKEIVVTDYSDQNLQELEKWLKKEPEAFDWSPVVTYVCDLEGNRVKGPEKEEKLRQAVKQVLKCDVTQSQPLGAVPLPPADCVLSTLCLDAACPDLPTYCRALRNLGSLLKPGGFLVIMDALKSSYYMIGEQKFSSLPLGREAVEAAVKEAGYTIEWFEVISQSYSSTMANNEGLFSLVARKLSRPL

[10] = target: Phenylethanolamine N-methyltransferase (Homo sapiens) (UniProt P11086); assay: as above; settings: MTase-Glo luminescence, SAH detection, recombinant enzyme; measured here: PNMT max response; stronger effect = lower value
Phenylethanolamine N-methyltransferase (Homo sapiens), sequence (P11086 whole entry, looked up): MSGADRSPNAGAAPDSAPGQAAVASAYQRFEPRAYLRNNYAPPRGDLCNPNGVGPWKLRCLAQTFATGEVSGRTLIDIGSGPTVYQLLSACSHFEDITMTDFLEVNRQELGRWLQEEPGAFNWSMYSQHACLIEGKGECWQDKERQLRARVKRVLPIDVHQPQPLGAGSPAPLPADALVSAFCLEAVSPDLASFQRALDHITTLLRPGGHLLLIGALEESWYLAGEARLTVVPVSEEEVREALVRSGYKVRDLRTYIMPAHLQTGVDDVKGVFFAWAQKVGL

[11] = target: Rap guanine nucleotide exchange factor 3 (Homo sapiens) (UniProt O95398); assay: Counterscreen qHTS for antagonist of cAMP-regulated guanine nucleotide exchange factor 3 (EPAC1) (AID 1645888);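 note: fluorescence loss as bound BODIPY-GDP is released from Rap1B; % of control where 0% means no effect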
Rap guanine nucleotide exchange factor 3 (Homo sapiens), sequence (O95398 whole entry, looked up): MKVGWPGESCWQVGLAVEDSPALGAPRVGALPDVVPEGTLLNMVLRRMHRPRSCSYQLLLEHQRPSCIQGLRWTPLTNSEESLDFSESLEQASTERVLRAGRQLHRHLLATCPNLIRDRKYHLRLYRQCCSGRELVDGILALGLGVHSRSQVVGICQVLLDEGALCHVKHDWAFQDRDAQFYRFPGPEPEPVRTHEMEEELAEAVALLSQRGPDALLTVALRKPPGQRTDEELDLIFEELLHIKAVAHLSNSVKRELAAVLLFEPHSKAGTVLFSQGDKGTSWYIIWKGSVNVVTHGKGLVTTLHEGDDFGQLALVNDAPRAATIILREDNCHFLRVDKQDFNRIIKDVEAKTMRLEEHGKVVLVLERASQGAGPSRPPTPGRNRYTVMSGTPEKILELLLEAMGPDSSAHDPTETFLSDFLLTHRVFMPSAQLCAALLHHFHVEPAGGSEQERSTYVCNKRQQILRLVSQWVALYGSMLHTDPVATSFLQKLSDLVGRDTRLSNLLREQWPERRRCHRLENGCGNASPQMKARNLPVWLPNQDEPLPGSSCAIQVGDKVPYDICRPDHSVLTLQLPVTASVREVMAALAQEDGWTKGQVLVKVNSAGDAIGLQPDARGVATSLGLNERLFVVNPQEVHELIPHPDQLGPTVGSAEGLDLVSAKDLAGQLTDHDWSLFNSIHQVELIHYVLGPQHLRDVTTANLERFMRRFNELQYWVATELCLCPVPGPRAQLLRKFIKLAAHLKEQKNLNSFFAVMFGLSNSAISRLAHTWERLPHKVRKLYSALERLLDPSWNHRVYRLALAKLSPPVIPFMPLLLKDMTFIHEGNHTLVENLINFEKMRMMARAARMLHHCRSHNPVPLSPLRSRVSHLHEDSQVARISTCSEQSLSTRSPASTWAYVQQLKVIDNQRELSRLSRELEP
In short: (§1)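 Rap1B–BODIPY-GDP (250 nM) with 50 uM GDP; compounds pin-transferred to 9.74 nM–152 uM final (activator) or from 7.32 nM upwards (inhibitor). Fluorescence Ex/Em 480/540 nm read at 5 and 30 min, then after adding cAMP or buffer, at room temperature.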

[12] = Primary fluorescence-based thiol-reactive (MSTI) qHTS assay for identification of artifact compounds. (AID 1845221);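 note: thiol-reactive compounds lower the probe fluorescence signal; nearly all actives have a fitted effect of over 65% in size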
In short: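 Curve-fitted percent inhibition (4-parameter Hill) derived from fluorescence, Ex 525/Em 598 nm, scaled with Acetyl-MSTI and MSTI; 1 h incubation at room temperature.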

[13] = NCATS anti-infectives library activity on HEK293 viability as a counter-qHTS vs the C. elegans viability qHTS (AID 1745854);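 note: HEK293 cells exposed to compounds for 24 hr before the viability read; % is set by controls: 0 for no effect and ±100 for the full control effect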
In short: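 Compound titrations (final up to 41.7 uM) were incubated with HEK293 cells for 24 hr at 37C under 5% CO2. Viable cells were quantified with CellTiter-Glo after 10 min at ambient temperature.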

[14] = target: Rap guanine nucleotide exchange factor 3 (Homo sapiens) (UniProt O95398); assay: Counterscreen qHTS for agonist of cAMP-regulated guanine nucleotide exchange factor 3 (EPAC1) (AID 1645889); note: % of control where 0% means no effect; nearly all actives have a fitted effect of over 40% in size
In short: as §1

Brc1c(Br)c(Br)c2n[nH]nc2c1Br
Potency [1]: 15.6 µM (active)
Potency [2]: inactive
Potency [3]: inactive
Potency [4]: inactive

O=C1NC(=O)/C(=C/c2ccc(-c3ccc(F)cc3O)o2)S1
Potency [1]: 9.87 µM (active)
Potency [2]: inactive
Potency [4]: inactive

COC(=O)[C@H]1[C@H]2C[C@@H]3c4[nH]c5cc(OC)ccc5c4CCN3C[C@H]2C[C@@H](OC(=O)/C=C/c2cc(OC)c(OC)c(OC)c2)[C@@H]1OC
Potency [1]: inactive
Potency [3]: inactive
Potency [5]: inactive
Potency [6]: inactive

Oc1cc2c(cc1O)CN(C(=S)NCCc1ccc(Cl)cc1)CCC2
activity [7]: 160%
activity change, negative = inhibition [8]: 2.52%
activity [9]: -17.6%
activity [10]: 0.243%
Potency [3]: inactive
Potency [4]: inactive

COc1cc(OC)c(/C=C2/C(=O)Nc3ccccc32)c(OC)c1
activity [7]: -23%
Potency [8]: 27.3 µM (active)
activity [9]: -28.2%
activity [10]: -34.5%
Potency [3]: inactive
Potency [4]: inactive

COC1=C(OC)C(=O)c2ccccc2C1=O
activity [7]: -44.1%
Potency [8]: 19.3 µM (active)
activity [9]: -23.6%
activity [10]: -70.6%
Potency [2]: inactive
Potency [3]: inactive
Potency [4]: inactive

CCOC(=O)C1=C(C)NC(C)=C(C(=O)OCC)C1c1c(F)c(F)c(F)c(F)c1F
Potency [1]: 44.1 µM (active)
Potency [3]: inactive
Potency [4]: inactive

CC(=O)[C@]1(O)Cc2c(O)c3c(c(O)c2[C@@H](O[C@H]2C[C@H](N)[C@H](O)[C@H](C)O2)C1)C(=O)c1c(O)cccc1C3=O
Potency [1]: inactive

Oc1cc(O)cc(/C=C/c2ccc(O)c(O)c2)c1
activity [7]: 119%
activity change, negative = inhibition [8]: -14.6%
activity [9]: -18.4%
activity [10]: -8.17%
Potency [3]: inactive
Potency [4]: inactive

COc1ccc(Br)cc1S(=O)(=O)NC(=O)/C=C/c1ccccc1Cc1ccc2ccccc2c1
activity [7]: 3.65%
activity change, negative = inhibition [8]: -3.05%
activity [9]: -14.5%
activity [10]: 0.509%
Potency [2]: inactive
Potency [3]: inactive
Potency [4]: inactive

O=C1C(SCCO)=C(SCCO)C(=O)c2ccccc21
Potency [1]: inactive
outcome [11]: inactive
activity [7]: -43.3%
Potency [8]: 4.85 µM (active)
activity [9]: -76.1%
activity [10]: -72.3%
Potency [2]: inactive
Potency [4]: inactive

O=Nc1ccc2oc(=O)ccc2c1
activity [7]: 0.573%
activity change, negative = inhibition [8]: 3.53%
activity [9]: -0.856%
activity [10]: 5.38%
Potency [2]: inactive
Potency [3]: inactive
Potency [4]: inactive

c1ccc(CCNc2nc(-c3ccccc3)cs2)cc1
Potency [1]: inactive

O=[N+]([O-])c1ccc(CNc2nc(NCc3cccc(C(F)(F)F)c3)nc3nc[nH]c23)cc1
activity [7]: -6.92% and 9.66%
activity change, negative = inhibition [8]: -3.71% and 5.72%
activity [9]: -49.3% and -10.9%
activity [10]: -13.5% and 7.65%
Potency [2]: inactive
Potency [3]: inactive
Potency [4]: inactive
Potency [5]: inactive
outcome [12]: inactive
Potency [6]: inactive

COc1ccc(NC(=O)/C=C/c2ccc(Cl)cc2)cc1
activity [7]: -21.5%
Potency [8]: 24.3 µM (active)
activity [9]: -60.9%
activity [10]: -10.5%
Potency [2]: inactive
Potency [3]: inactive
Potency [4]: inactive

O=C(O)CC[C@@H](C(=O)O)N1C(=O)c2ccccc2C1=O
activity [7]: -23.9%
activity change, negative = inhibition [8]: -2.85%
activity [9]: -12.9%
activity [10]: -4.01%
Potency [2]: inactive
Potency [3]: inactive
Potency [4]: inactive

Cn1cc(C2=C(c3ccc(Cl)cc3Cl)C(=O)NC2=O)c2ccccc21
activity change, negative = inhibition [1]: 2.07% [at 12.7 µM] (inactive)
outcome [11]: inactive
Potency [2]: inactive
Potency [3]: inactive
Potency [4]: inactive

O=C1O/C(=C/Br)CCC1c1cccc2ccccc12 (centres undefined)
Potency [1]: 49.4 µM (active)

NO
activity [7]: 3.62%
activity change, negative = inhibition [8]: -5.54%
activity [9]: -5.7%
activity [10]: 4.25%
Potency [2]: inactive
Potency [3]: inactive
Potency [4]: inactive

O=C1NCc2c1c1c3ccccc3[nH]c1c1[nH]c3ccccc3c21
activity [7]: -23.6%
Potency [8]: 17.2 µM (active)
activity [9]: -25.9%
activity [10]: -28.7%
Potency [3]: inactive
Potency [4]: inactive

CC(C)(C)c1ccc(S(=O)(=O)/C=C/C#N)cc1
activity [7]: 0.864%
activity change, negative = inhibition [8]: -1.56%
activity [9]: -4.25%
activity [10]: 5.53%
Potency [2]: inactive
Potency [3]: inactive
Potency [4]: inactive

COc1cc(/C=C/C(=O)CC(=O)/C=C/c2ccc(O)c(OC)c2)ccc1O
activity [7]: -53.7%
activity change, negative = inhibition [8]: -2.93%
activity [9]: -4.44%
activity [10]: 9.5%
outcome [13]: inactive
Potency [3]: inactive

COc1ccc(/C=C2\COc3ccc(C)cc3C2=O)cc1O
activity [7]: 3.43%
activity change, negative = inhibition [8]: -4.7%
activity [9]: -20.1%
activity [10]: 4.48%
Potency [3]: inactive
Potency [4]: inactive

O=C(c1cc(O)c(O)c([N+](=O)[O-])c1)c1ccccc1F
activity [7]: -103%
activity change, negative = inhibition [8]: -5.06%
activity [9]: -15.6%
activity [10]: -23.2%
Potency [2]: inactive
Potency [3]: inactive
Potency [4]: inactive

Oc1ccc(C2CNCc3sccc32)cc1O (centres undefined)
activity [7]: 133%
activity change, negative = inhibition [8]: 1.13%
activity [9]: -8.32%
activity [10]: 0.43%
Potency [3]: inactive
Potency [4]: inactive

CC1(C)[C@@H](O)CC[C@]2(C)[C@H]3C(=O)C=C4[C@@H]5C[C@@](C)(C(=O)O)CC[C@]5(C)CC[C@@]4(C)[C@]3(C)CC[C@@H]12
Potency [1]: 3.93 µM (active) and 2.48 µM (active)
Potency [3]: inactive
Potency [4]: inactive and 8.91 µM (active)
Potency [5]: inactive
outcome [12]: inactive
Potency [6]: inactive

N#C/C(=C\c1ccc(O)c(O)c1)C(=O)c1ccc(O)c(O)c1
activity change, negative = inhibition [1]: 16.6% [at 12.7 µM] (inactive)
outcome [14]: inactive
Potency [2]: inactive
Potency [3]: inactive
Potency [4]: inactive
